Source: PubChem (several laboratories)
CCHFV vOTU inh – blocks the CCHF virus ovarian tumor domain protease. 0.55% of 370,000 active. inhibition, % at 11.5 µM. CCHFV vOTU protease, Pep-AMC fluorescence. AID 651958; in the data active = inhibition above about 30%
PfHsp40 yeast – restores yeast growth despite PfHsp40 toxicity; S. cerevisiae expressing PfHsp40, growth rescue, ATP luminescence; 0.68% of 340,000 active; growth rescue, % at 12.5 µM; in the data active = growth rescue above about 28%, passing the limit was not always enough; inconclusive = no clear call, values can overlap the other calls;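 note: yeast W303a lacking pdr1 and pdr3 grown in galactose medium; growth measured after three days at 30 °C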
Yp Topo-I inh – Y. pestis Topo-I inhibition via cleavage products; Y. pestis Topo-I cleavage product accumulation, plate reader; 0.064% of 360,000 active; activity, % at 10 µM; AID 504884; in the data active = activity above about 50%, passing the limit was not always enough; inconclusive = no clear call, values can overlap the other calls
PrPC TRFRET – reduces human prion protein on the cell surface | inhibition, % at 13.8 µM | cell surface PrPC, TR-FRET read-out | 0.43% of 370,000 active; in the data active = inhibition above about 24%
PrP 5UTR inh – suppresses PrP 5' UTR mRNA reporter expression | cell-based PrP 5' UTR mRNA reporter, plate reader | inhibition, % (test concentration not listed) | 0.35% of 340,000 active | AID 488862; in the data active = inhibition above about 52%
BJeLR viability – BJeLR cell viability loss; BJeLR (HRASV12) viability, CellTiter-Glo ATP luminescence, 48 h; inhibition, % (no concentration beside the values); 0.17% of 300,000 active; AID 1554; in the data active = inhibition above about 50%; inconclusive = no clear call, values can overlap the other calls
A number is an active result. Only some compounds are listed: those with a hit (about 2% of all), similar ones and a draw of the others.

What do the screens show for `COc1ccc(NC(=S)NCCC(c2ccccc2)c2ccccc2)c(OC)c1`?
CCHFV vOTU inh: inactive; PfHsp40 yeast: 38.9; Yp Topo-I inh: inactive; PrPC TRFRET: inactive; PrP 5UTR inh: inactive; BJeLR viability: inactive

What do the screens show for `O=C(/C=C(\Nc1cc(Cl)c(F)c(Cl)c1)c1ccccc1)c1ccccc1`?
CCHFV vOTU inh: inactive; PrPC TRFRET: inactive

What do the screens show for `CN(CCOc1ccc(Cl)c(Cl)c1)Cc1ccccc1`?
CCHFV vOTU inh: inactive; PfHsp40 yeast: 36; Yp Topo-I inh: inactive; PrPC TRFRET: inactive; PrP 5UTR inh: inactive; BJeLR viability: inactive

Results for O=C(NNC(=O)c1ccccc1OCc1ccccc1)c1ccccc1O ?
CCHFV vOTU inh: inactive; PfHsp40 yeast: inactive; Yp Topo-I inh: inactive; PrPC TRFRET: inactive; PrP 5UTR inh: inactive; BJeLR viability: inactive

Results for COC(=O)[C@]12C[C@H](CC(=O)N3CCN(C(=O)c4ccco4)CC3)C(=O)N(CCC3=CCCCC3)C1=C[C@H](COCc1ccccc1)O[C@@H]2C ?
CCHFV vOTU inh: inactive; PrPC TRFRET: inactive

Results for CN(CC(=O)NC(=O)NC1CCCCC1)CC(=O)Nc1ccc(OC(F)(F)F)cc1 ?
CCHFV vOTU inh: inactive; PfHsp40 yeast: inactive; Yp Topo-I inh: inactive; PrPC TRFRET: inactive; PrP 5UTR inh: inactive

How did C=CCN1[C@H](CC(C)C)COc2cc(F)ccc2S1(=O)=O do in these assays?
CCHFV vOTU inh: inactive; PrPC TRFRET: inactive

What do the screens show for `O=C(O)C/C(=C\c1cccc(NC(=O)c2ccccc2Cl)c1)c1nc2ccccc2s1`?
CCHFV vOTU inh: inactive; PfHsp40 yeast: 28; Yp Topo-I inh: inactive; PrPC TRFRET: inactive; PrP 5UTR inh: inactive; BJeLR viability: inactive

Results for CCCCCOc1ccc(C2C(C(=O)c3ccc(C)o3)=C(O)C(=O)N2c2cc(C)on2)cc1 (stereo not drawn) ?
CCHFV vOTU inh: inactive; PfHsp40 yeast: inactive; Yp Topo-I inh: 88; PrPC TRFRET: inactive; PrP 5UTR inh: inactive; BJeLR viability: inactive

How did COc1ccc(C(=O)N/N=C(\C)c2ccccn2)cc1OC do in these assays?
CCHFV vOTU inh: inactive; PfHsp40 yeast: inactive; Yp Topo-I inh: inactive; PrPC TRFRET: inactive; PrP 5UTR inh: inactive; BJeLR viability: 74.4

How did COc1ccc(N2C(=O)C(Cl)=C(Nc3ccccc3O)C2=O)cc1 do in these assays?
CCHFV vOTU inh: inactive; PfHsp40 yeast: 82; Yp Topo-I inh: inactive; PrPC TRFRET: inactive; PrP 5UTR inh: inactive; BJeLR viability: inactive

What do the screens show for `COc1ccccc1C(=O)NC1CCCCN(Cc2cccc(C(F)(F)F)c2)C1=O` (stereo not drawn)?
CCHFV vOTU inh: inactive; PrPC TRFRET: inactive

What do the screens show for `CC(C(=O)Nc1ccc(F)c(F)c1F)N(C)CC(=O)Nc1ccccc1Br` (stereo not drawn)?
CCHFV vOTU inh: inactive; PfHsp40 yeast: inactive; Yp Topo-I inh: inactive; PrPC TRFRET: inactive; PrP 5UTR inh: inactive; BJeLR viability: inactive

Results for COc1ccc(/C=C/C(=O)NCCCN2CCCCCC2)cc1 ?
CCHFV vOTU inh: inactive; PfHsp40 yeast: inactive; Yp Topo-I inh: inactive; PrPC TRFRET: inactive; PrP 5UTR inh: inactive; BJeLR viability: inactive

How did Cc1ccsc1/C=C/c1ccc2cccc(O)c2n1 do in these assays?
CCHFV vOTU inh: inactive; PfHsp40 yeast: 446; Yp Topo-I inh: inactive; PrPC TRFRET: inactive; PrP 5UTR inh: inactive; BJeLR viability: inactive

What do the screens show for `CCCCN1CN2CCc3ccccc3C2CS1(=O)=O` (stereo not drawn)?
CCHFV vOTU inh: inactive; PrPC TRFRET: inactive

Results for O=C1CC(N2CCCCCC2)C(=O)N1c1ccc2c(c1)OCO2 (stereo not drawn) ?
CCHFV vOTU inh: inactive; PfHsp40 yeast: 78; Yp Topo-I inh: inactive; PrPC TRFRET: inactive; PrP 5UTR inh: inactive; BJeLR viability: inactive

Results for CCCCCCCCCCCCCCCC(=O)OC(CC(=O)O)C[N+](C)(C)C (stereo not drawn) ?
CCHFV vOTU inh: inactive; PfHsp40 yeast: 124.7; Yp Topo-I inh: inactive; PrPC TRFRET: inactive; PrP 5UTR inh: inactive

Results for O=C(N/N=C/c1ccncc1)c1cc2ccccc2cc1O ?
CCHFV vOTU inh: inactive; PfHsp40 yeast: 187.2; Yp Topo-I inh: inactive; PrPC TRFRET: inactive; PrP 5UTR inh: inactive; BJeLR viability: inactive

How did O=S(=O)(c1ccc(Cl)c(Cl)c1)c1snnc1-c1ccccc1 do in these assays?
PfHsp40 yeast: inactive; Yp Topo-I inh: inactive; PrP 5UTR inh: inactive; BJeLR viability: 53

Results for CCOC(=O)c1ccc(NC(=O)CC2Sc3ncnn3C2=O)cc1 (stereo not drawn) ?
CCHFV vOTU inh: inactive; PfHsp40 yeast: 42; Yp Topo-I inh: inactive; PrPC TRFRET: inactive; PrP 5UTR inh: inactive; BJeLR viability: inactive
